# Experimental data published in PubChem BioAssay AID720688 (NMMLSC, 2013).
# Active and inactive are the calls of the source.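 Rule for the calls: active = half-effect concentration at most 10 µM, response change at least 30% across doses, and a curve fit passing quality checks; inactive = the rest.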
# Biological target: Cell division control protein 42 homolog (Homo sapiens) (UniProt P60953)
# Test: Cdc42 wildtype GTP-binding inhibitors, late-stage follow-up, mechanism study for Ras-family GTPase inhibitor project, biochemical, protein source comparison, flow cytometry beads, Bodipy-FL-GTP (AID 720688)
# Conditions: GST-Cdc42 beads; protein source 1, at 100 µM (top of the series)
# Chain of Cell division control protein 42 homolog (Homo sapiens) (P60953 whole entry, looked up): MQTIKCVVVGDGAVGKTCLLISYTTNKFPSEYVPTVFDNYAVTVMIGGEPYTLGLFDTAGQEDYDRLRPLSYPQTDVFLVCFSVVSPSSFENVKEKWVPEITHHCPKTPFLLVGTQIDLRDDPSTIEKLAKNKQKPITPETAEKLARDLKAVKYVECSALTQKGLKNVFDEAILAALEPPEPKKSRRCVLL
row,Structure (SMILES),outcome
1,CC1(C)Cc2c(sc(NC(=S)NC(=O)c3ccc(N=[N+]=[N-])cc3)c2C(=O)O)CO1,inactive
2,CC1(C)Cc2c(sc(NC(=S)NC(=O)c3cccc(N=[N+]=[N-])c3)c2C(=O)O)CO1,inactive
